# Experimental data as given in PubChem BioAssay.
# Records with an inconclusive call do not appear. Active and inactive are the calls of the source. Unless noted, the limit is not given here; nearly all actives have AC50 up to about 26 µM.
# Experiments:
# [1] = growth inhibition of DIPG glioma cells, dose response, cell-based, SU-DIPG-XVII, MIPE5.0, CellTiter-Glo, qHTS (AID 1347060); conditions: SU-DIPG-XVII viability, CellTiter-Glo ATP luminescence;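 as to AC50: cells exposed to compound for 48 hours before viability readout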
# [2] = growth inhibition of DIPG glioma cells, dose response, cell-based, SU-DIPG-XIII, MIPE5.0, CellTiter-Glo, qHTS (AID 1347064; cut-off not given, nearly all actives have AC50 up to about 23 µM;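 as to AC50: cells exposed to compound for 48 hours before the viability read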); conditions: SU-DIPG-XIII viability, CellTiter-Glo ATP luminescence
# [3] = SU-DIPG-XXV glioma cell viability, MIPE5.0 library, qHTS (AID 1347068; cut-off not given, nearly all actives have IC50 up to about 30 µM;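 as to IC50: cells exposed to compound for 48 hours before viability readout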)
# [4] = sensitizers of A549 cells to miR-34 induction, primary screen, imaging, A549 dox-inducible miR-34, nuclei and caspase counts (AID 1347080;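 active = compounds whose cell count with miR-34 switched on is under 0.7 times the count with it off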); conditions: A549 miR-34 inducible, Hoechst nuclei count, 48 h
# [5] = survival rescue of mitochondrial mutant cells in low glucose, primary screen, MELAS cybrids, Rieske KO mouse fibroblasts, CellTiter-Glo (AID 1508586;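 active = mean z-score across replicates of 1.96 or higher in either the MELAS or the Rieske mutant cell line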;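 also: z relative to plate mean and SD of compound and empty wells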)
# [6] = viability loss in pontine glioma line – cell-based, SU-DIPG-XXV, MIPE5.0, CellTiter-Glo, qHTS, dose response (AID 1347065); conditions: CellTiter-Glo ATP luminescence;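 also: cells exposed to compound for 48 hours before ATP readout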
# [7] = JHH-DIPG-1 glioma cell viability, MIPE5.0 library, CellTiter-Glo luminescence, qHTS (AID 1347067); conditions: JHH-DIPG-1 glioma viability, CellTiter-Glo ATP luminescence;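 also: cells exposed to compound for 48 hours before readout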
# [8] = ovarian cancer cell viability with rucaparib, profiling panel, oncology-focused library, rucaparib conditional (AID 1508598;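 active = normalized viability below 100% at a tested concentration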); conditions: patient-derived ovarian cancer cells, CellTiter-Glo viability, 144 h, stronger effect = lower value
# [9] = stronger effect = lower value, cell number ratio, induced over uninduced
# [10] = measured here: relative caspase fold change +Dox/-Dox
# [11] = measured here: total cells with miR-34 induction, stronger effect = lower value
# [12] = measured here: total cells without miR-34 induction
# [13] = MELAS cybrid survival, CellTiter-Glo 48 h, stronger effect = higher value
# [14] = Rieske KO mouse fibroblast survival, CellTiter-Glo 72 h
compound,measurement,setting,value
CONC(=O)Nc1ccc(-c2sc3c(c2CN(C)Cc2ccccc2)c(=O)n(-c2ccccc2)c(=O)n3Cc2c(F)cccc2F)cc1,outcome,[1],inactive
same,outcome,[2],inactive
same,outcome,[3],inactive
Cn1cnc(-c2cc3nccc(Oc4ccc(NC(=S)NC(=O)Cc5ccccc5)cc4F)c3s2)c1,AC50,[1],16.6 µM (active)
same,AC50,[2],18.6 µM (active)
same,IC50,[3],4.17 µM (active)
same,fold change,[4]; [9],0.83 (inactive)
same,fold change,[4]; [10],1.19
same,cell count,[4]; [11],3930
same,cell count,[4]; [12],4730
same,z-score,[5]; [13],-0.555 (inactive)
same,z-score,[5]; [14],-0.0569
CC1=C2[N-][C@H]([C@H](CC(N)=O)[C@@]2(C)CCC(=O)NC[C@@H](C)OP(=O)([O-])O[C@H]2[C@@H](O)[C@@H](n3cnc4cc(C)c(C)cc43)O[C@@H]2CO)[C@]2(C)N=C(C(C)=C3N=C(C=C4N=C1[C@@H](CCC(N)=O)C4(C)C)[C@@H](CCC(N)=O)[C@]3(C)CC(N)=O)[C@@H](CCC(N)=O)[C@]2(C)CC(N)=O.O.[Co+2],outcome,[1],inactive
same,outcome,[6],inactive
CC(C)N(C[C@H]1O[C@@H](n2cnc3c(N)ncnc32)[C@H](O)[C@@H]1O)C1CC(CCc2nc3ccc(C(C)(C)C)cc3[nH]2)C1 (stereo partly drawn),outcome,[1],inactive
same,outcome,[2],inactive
same,outcome,[7],inactive
same,outcome,[3],inactive
Cc1cccc(-c2[nH]ncc2-c2ccc(F)c(-c3cnn(CCO)c3)c2)n1,outcome,[1],inactive
same,outcome,[2],inactive
same,IC50,[3],26.3 µM (active)
Cc1cccc(Nc2nc(N[C@@H]3CCCC[C@@H]3N)ncc2C(N)=O)c1,AC50,[1],18.6 µM (active)
same,AC50,[6],18.6 µM (active)
CCOC(=O)c1ccnc(CNCC(=O)N(CC)CCN(C)C)c1,outcome,[1],inactive
same,outcome,[2],inactive
same,outcome,[3],inactive
COc1ncc(Nc2ncc(C(C)N3CCN(S(C)(=O)=O)CC3)cc2-c2nc(C)nc(N)n2)cc1F (stereo not drawn),AC50,[1],0.934 µM (active)
same,AC50,[6],0.235 µM (active)
Cn1c(=O)c(-c2c(Cl)cccc2Cl)cc2cnc(Nc3cccc(C(=O)O)c3)nc21,AC50,[1],1.48 µM (active)
same,AC50,[2],2.35 µM (active)
same,outcome,[3],inactive
CN1C(=O)c2sccc2N(C)c2nc(Nc3ccc(S(N)(=O)=O)cc3)ncc21,AC50,[1],14.8 µM (active)
same,AC50,[6],3.72 µM (active)
N[C@@H]1CN(c2c(F)cc3c(=O)c(C(=O)O)cn([C@@H]4C[C@@H]4F)c3c2Cl)CC12CC2,outcome,[1],inactive
same,outcome,[2],inactive
same,outcome,[7],inactive
same,outcome,[3],inactive
NC1CCCN(c2c(/C=C3\SC(=O)NC3=O)cccc2-c2ccccc2)C1 (stereo not drawn),outcome,[1],inactive
same,outcome,[2],inactive
same,outcome,[7],inactive
same,outcome,[3],inactive
Cn1cc(-c2ccc3c(c2)CCN3C(=O)Cc2cccc(C(F)(F)F)c2)c2c(N)ncnc21,outcome,[1],inactive
same,outcome,[2],inactive
same,outcome,[7],inactive
same,outcome,[3],inactive
same,fold change,[4]; [9],0.811 (inactive)
same,fold change,[4]; [10],0.484
same,cell count,[4]; [11],4720
same,cell count,[4]; [12],5820
same,z-score,[5]; [13],-0.412 (inactive)
same,z-score,[5]; [14],-1.76
same,viability,"[8]; at 0.000305 µM, OCI-C5x cells, with rucaparib 10 µM, 100% = cells with rucaparib alone",120% (inactive)
same,viability,"[8]; at 0.000305 µM, OCI-C5x cells, without rucaparib",118% (inactive)
same,viability,"[8]; at 0.000305 µM, OCI-P5x cells, with rucaparib 20 µM, 100% = cells with rucaparib alone",89.4% (active)
same,viability,"[8]; at 0.000305 µM, OCI-P5x cells, without rucaparib",96.4% (active)
same,viability,"[8]; at 0.00122 µM, OCI-C5x cells, with rucaparib 10 µM, 100% = cells with rucaparib alone",116% (inactive)
same,viability,"[8]; at 0.00122 µM, OCI-C5x cells, without rucaparib",114% (inactive)
same,viability,"[8]; at 0.00122 µM, OCI-P5x cells, with rucaparib 20 µM, 100% = cells with rucaparib alone",90.8% (active)
same,viability,"[8]; at 0.00122 µM, OCI-P5x cells, without rucaparib",99.7% (active)
same,viability,"[8]; at 0.00488 µM, OCI-C5x cells, with rucaparib 10 µM, 100% = cells with rucaparib alone",116% (inactive)
same,viability,"[8]; at 0.00488 µM, OCI-C5x cells, without rucaparib",115% (inactive)
same,viability,"[8]; at 0.00488 µM, OCI-P5x cells, with rucaparib 20 µM, 100% = cells with rucaparib alone",92.8% (active)
same,viability,"[8]; at 0.00488 µM, OCI-P5x cells, without rucaparib",101% (inactive)
same,viability,"[8]; at 0.0195 µM, OCI-C5x cells, with rucaparib 10 µM, 100% = cells with rucaparib alone",107% (inactive)
same,viability,"[8]; at 0.0195 µM, OCI-C5x cells, without rucaparib",114% (inactive)
same,viability,"[8]; at 0.0195 µM, OCI-P5x cells, with rucaparib 20 µM, 100% = cells with rucaparib alone",98% (active)
same,viability,"[8]; at 0.0195 µM, OCI-P5x cells, without rucaparib",107% (inactive)
same,viability,"[8]; at 0.0781 µM, OCI-C5x cells, with rucaparib 10 µM, 100% = cells with rucaparib alone",106% (inactive)
same,viability,"[8]; at 0.0781 µM, OCI-C5x cells, without rucaparib",113% (inactive)
same,viability,"[8]; at 0.0781 µM, OCI-P5x cells, with rucaparib 20 µM, 100% = cells with rucaparib alone",88% (active)
same,viability,"[8]; at 0.0781 µM, OCI-P5x cells, without rucaparib",101% (inactive)
same,viability,"[8]; at 0.313 µM, OCI-C5x cells, with rucaparib 10 µM, 100% = cells with rucaparib alone",109% (inactive)
same,viability,"[8]; at 0.313 µM, OCI-C5x cells, without rucaparib",125% (inactive)
same,viability,"[8]; at 0.313 µM, OCI-P5x cells, with rucaparib 20 µM, 100% = cells with rucaparib alone",79.9% (active)
same,viability,"[8]; at 0.313 µM, OCI-P5x cells, without rucaparib",107% (inactive)
same,viability,"[8]; at 1.25 µM, OCI-C5x cells, with rucaparib 10 µM, 100% = cells with rucaparib alone",123% (inactive)
same,viability,"[8]; at 1.25 µM, OCI-C5x cells, without rucaparib",144% (inactive)
same,viability,"[8]; at 1.25 µM, OCI-P5x cells, with rucaparib 20 µM, 100% = cells with rucaparib alone",74.9% (active)
same,viability,"[8]; at 1.25 µM, OCI-P5x cells, without rucaparib",109% (inactive)
same,viability,"[8]; at 5 µM, OCI-C5x cells, with rucaparib 10 µM, 100% = cells with rucaparib alone",7.91% (active)
same,viability,"[8]; at 5 µM, OCI-C5x cells, without rucaparib",79% (active)
same,viability,"[8]; at 5 µM, OCI-P5x cells, with rucaparib 20 µM, 100% = cells with rucaparib alone",53% (active)
same,viability,"[8]; at 5 µM, OCI-P5x cells, without rucaparib",69.3% (active)
CCN(CC)C(=O)Cc1csc(NS(=O)(=O)c2cccc(Cl)c2C)n1,outcome,[1],inactive
same,outcome,[6],inactive
Cc1nc2ccc(-n3ncc(C(=O)c4cc5ccccc5[nH]4)c3N)cc2[nH]1,AC50,[1],0.468 µM (active)
same,AC50,[6],0.833 µM (active)
Cc1cc2c(F)c(Oc3ncnn4cc(OCC(C)OC(=O)C(C)N)c(C)c34)ccc2[nH]1 (stereo not drawn),AC50,[1],16.6 µM (active)
same,AC50,[2],16.6 µM (active)
same,fold change,[4]; [9],1.09 (inactive)
same,fold change,[4]; [10],0.564
same,cell count,[4]; [11],4840
same,cell count,[4]; [12],4460
same,z-score,[5]; [13],0.128 (inactive)
same,z-score,[5]; [14],1.06
CCCN1CCN(c2ccc(C(=O)NC3(C(=O)NCC#N)CCCCC3)cc2)CC1,outcome,[1],inactive
same,outcome,[2],inactive
same,outcome,[7],inactive
same,outcome,[3],inactive
O=C(Nc1cccc(C(F)(F)F)c1)Nc1cc(S(=O)(=O)NC2CC2)ccc1-c1ccsc1,outcome,[1],inactive
same,outcome,[2],inactive
same,outcome,[7],inactive
same,outcome,[3],inactive
same,fold change,[4]; [9],0.892 (inactive)
same,fold change,[4]; [10],0.311
same,cell count,[4]; [11],6420
same,cell count,[4]; [12],7200
same,z-score,[5]; [13],-0.374 (inactive)
same,z-score,[5]; [14],-0.851
COc1ccc(Cl)c(Nc2nc3ccccc3nc2NS(=O)(=O)c2cccc(NC(=O)C(C)(C)N)c2)c1,AC50,[1],14.8 µM (active)
same,AC50,[6],10.5 µM (active)
CCn1nc(C2CCN(C(=O)CCO)CC2)nc1-c1cnc(N)c(-c2nnc(C(C)(C)C)o2)n1,AC50,[1],5.9 µM (active)
same,AC50,[6],2.09 µM (active)
